Most compounds without a hit are left out; they make up all but 1.6% or so of the library.
KCNQ2 inh = rat KCNQ2 potassium channel inhibitors, primary screen, cell-based, CHO-K1, FluxOR thallium flux, B-score | 20 min; hits give low values | AID 2156, 2009 | Potassium voltage-gated channel subfamily KQT member 2 (Rattus norvegicus), O88943 | B-score at 10 µM | 310,000 tested, 1.1% active;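 active = fluorescence ratio B-score at most minus 3 library SDs, with starting brightness B-score within 2 library SDs, cut at about -5.5 in these data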
KCNQ2 pot = potentiators of rat KCNQ2 potassium channel. CHO-K1 KCNQ2, FluxOR thallium flux fluorescence; hits give high values. B-score at 10 µM. 310,000 tested, 0.54% active;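 active = fluorescence ratio B-score at least 3 SD of library B-scores, with initial fluorescence B-score within 3 of them, cut at about 5.3 in these data; same plate scores as AID 2156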;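 note: B-score of peak minus minimum over baseline fluorescence ratio after K+ and Tl+ stimulus; positive B-score means potentiation of KCNQ2 with more thallium influx and brighter signal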
Kir21 confirm = mouse Kir2.1 channel blockers, retest, confirmation, cell-based, FluxOR thallium flux, duplicate; shares compounds with KCNQ2 pot; Kir2.1-expressing cells, FluxOR thallium flux fluorescence; hits give low values; Tl flux remaining, % of negative control (hits give low values), % at 10 µM; 2,300 tested, 41% active; AID 2032, 2009;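 active = Primary-screen hit whose thallium flux fell at least 3 control SD below untreated wells in both duplicates, with normal baseline fluorescence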;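 note: 0% = blank wells without stimulus and 100% = stimulated no-compound controls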
HEK293 ctr = counter-screen for Kir2.1 inhibitors: effect in parental HEK293 cells | 2,300 tested, 19% active | AID 2105 | FluxOR thallium flux fluorescence; 0% = unstimulated blank wells | shares compounds with KCNQ2 pot | FluxOR signal as % of negative control (100 = no effect), % at 10 µM;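 active = dye signal at least 3 control SD above or below untreated wells in both duplicates, raw fluorescence within 3, either direction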;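 note: percent is based on the flux ratio of peak minus minimum fluorescence over baseline F0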
CHO-K1 Tl ctr = nonspecific thallium flux increase in parental CHO-K1, confirmation, counter-screen for KCNQ2 potentiator project, cell-based, FluxOR thallium flux, duplicate; shares compounds with KCNQ2 pot; parental CHO-K1 cells, FluxOR thallium flux fluorescence; zero = vehicle mean+3SD, 100% = vehicle-minus-blank window; activity increase over 3SD of controls, % at 10 µM; 1,200 tested, 43% active; AID 2282, 2010;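 active = signal rise of at least 3 SD above the untreated control mean, in both duplicate wells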;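 note: counter screen of KCNQ2 potentiator hits so any rise reflects channel-independent effects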
KCNQ1 sel pot = human KCNQ1 channel potentiation off-target, confirmation, selectivity assay for KCNQ2 potentiator project, cell-based, CHO, FluxOR thallium flux. shares compounds with KCNQ2 pot. CHO KCNQ1 stable, FluxOR thallium flux fluorescence; beyond 3SD, as % of vehicle-control signal. activation over 3SD threshold, % at 10 µM. 1,200 tested, 28% active. AID 2283, 2010;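 active = fluorescence ratio rise of at least 3 SD of vehicle wells above their mean, in both replicate wells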;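 note: 0% = vehicle mean plus 3 SD and 100% = vehicle minus unstimulated blank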
Target sequence (P51787 whole entry, looked up): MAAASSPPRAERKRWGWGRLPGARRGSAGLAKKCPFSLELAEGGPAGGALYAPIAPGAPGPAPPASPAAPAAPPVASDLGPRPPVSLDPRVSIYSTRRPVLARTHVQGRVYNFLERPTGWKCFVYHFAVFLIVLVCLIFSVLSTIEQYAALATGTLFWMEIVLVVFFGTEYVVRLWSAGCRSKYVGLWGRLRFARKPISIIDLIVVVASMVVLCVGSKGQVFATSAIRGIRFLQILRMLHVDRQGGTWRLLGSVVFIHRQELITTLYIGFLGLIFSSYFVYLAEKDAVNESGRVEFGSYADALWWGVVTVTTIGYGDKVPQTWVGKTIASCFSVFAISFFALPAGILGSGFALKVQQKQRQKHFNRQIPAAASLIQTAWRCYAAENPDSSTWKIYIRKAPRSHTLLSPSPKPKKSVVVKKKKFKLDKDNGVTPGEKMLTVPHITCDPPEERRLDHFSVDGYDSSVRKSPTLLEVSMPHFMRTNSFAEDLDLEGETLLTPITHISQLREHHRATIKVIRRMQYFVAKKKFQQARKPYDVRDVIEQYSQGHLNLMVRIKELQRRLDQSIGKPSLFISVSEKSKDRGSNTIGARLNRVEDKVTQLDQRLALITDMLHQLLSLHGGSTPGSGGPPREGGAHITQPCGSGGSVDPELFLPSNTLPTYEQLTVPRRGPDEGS
KCNQ2 pot conf = rat KCNQ2 channel potentiators, confirmation, cell-based, CHO, FluxOR thallium flux, duplicate; shares compounds with KCNQ2 pot; CHO-KCNQ2 cells, FluxOR thallium flux fluorescence; potentiation, less the hit threshold, % at 10 µM; 1,200 tested, 68% active; AID 2287, 2010;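 active = fluorescence ratio rising 3 SD or more over the vehicle control mean in both replicates, plus primary screen hit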;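 note: peak minus minimum thallium fluorescence divided by baseline after K/Tl stimulus; 0% = vehicle mean plus 3 SD and 100% = vehicle minus unstimulated blank difference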
Kir21 spec = mouse Kir2.1 channel activation off-target, confirmation, selectivity assay for KCNQ2 potentiator project, cell-based, HEK293, FluxOR thallium flux | 1,200 tested, 2% active | shares compounds with KCNQ2 pot | HEK293 Kir2.1, FluxOR thallium flux fluorescence | activity over 3SD threshold, % at 10 µM | AID 2345, 2010;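 active = fluorescence ratio rise of at least 3 SD above the vehicle-control mean, seen in both replicates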;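 note: 0% = vehicle mean plus 3 SD and 100% = vehicle minus no-stimulus blank window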
KCNQ2 W236L pot = potentiators of retigabine-insensitive KCNQ2 W236L, mechanism study for KCNQ2 potentiator project, cell-based, rat KCNQ2 W236L, CHO, automated patch clamp | shares compounds with KCNQ2 pot | automated patch clamp current | current increase over 3SD of negative controls (%), hits give high values, % at 25 µM | 940 tested, 10% active | AID 2558, 2010;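 active = current increase at least 3 SD of the untreated controls above them in both duplicate recordings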
* = called active by the depositor; i = inactive; . = no result given.

SMILES	KCNQ2 inh	KCNQ2 pot	Kir21 confirm	HEK293 ctr	others
Cn1c(=O)c(C(=O)NCc2ccccc2Cl)c(O)c2ccccc21	i	.	.	.
COc1ccc(S(=O)(=O)N2CC(=O)Nc3ccccc32)cc1C	i	0.34	.	.
CCOc1ccc(/C=C/[N+](=O)[O-])c2ccccc12	i	.	i	i
COc1cccc(C(=O)NCCS(=O)(=O)N2CC(C)CC(C)C2)c1 (stereo unspecified)	i	0.04	.	.
CCOc1ccc(NC(=S)N(CCOC)C2CCN(C(C)C)CC2)cc1	i	1.54	.	.
COc1cc(/C=C/c2ccc3cccc(O)c3n2)ccc1O	i	16.7*	i	141.5%*	CHO-K1 Tl ctr=7.5*;KCNQ1 sel pot=35.1*;KCNQ2 pot conf=12.3*;Kir21 spec=-36.9;KCNQ2 W236L pot=i
Cc1ccc(-c2nc3c(Cl)cc(Cl)cc3c(=O)n2O)cc1	i	16.6*	i	541.5%*	CHO-K1 Tl ctr=4.1*;KCNQ1 sel pot=2.4*;KCNQ2 pot conf=102.5*;Kir21 spec=0.8*;KCNQ2 W236L pot=i
CCOC(=O)c1cnc2c(OC)cccc2c1N1CCN(c2ccc(OC)cc2)CC1	i	.	.	.
Cc1cc(C)n(/N=C/c2cc(Cl)cc(Cl)c2O)c(=O)c1	i	9.78*	i	i	CHO-K1 Tl ctr=-13.9;KCNQ1 sel pot=39.2*;KCNQ2 pot conf=-13.0;Kir21 spec=-41.5
CC(C)c1nnc(NC(=O)c2nc(S(=O)(=O)Cc3ccccc3)ncc2Cl)s1	i	14.8*	i	i	CHO-K1 Tl ctr=23.3*;KCNQ1 sel pot=-8.9;KCNQ2 pot conf=93.7*;Kir21 spec=-48.2;KCNQ2 W236L pot=29.0%*
Cc1cc(Cl)c(S(=O)(=O)N2CCCCCC2)cc1OCC(=O)NC1CCCCC1	i	25.2*	i	129.5%*	CHO-K1 Tl ctr=-0.6;KCNQ1 sel pot=-14.1;KCNQ2 pot conf=163.7*;Kir21 spec=-33.1;KCNQ2 W236L pot=i
COc1ccc(-c2nc(CN(C)C(C)c3ccon3)c(C)o2)c(C)c1C (stereo unspecified)	i	.	.	.
O=C(Nc1ccc(F)cc1F)c1ccccc1NC(=O)C1CC=CCC1C(=O)O (stereo unspecified)	i	0.99	.	.
CCN(Cc1ccc(C#CCCO)cc1)CC1CCCN(CCc2cccc(F)c2)C1 (stereo unspecified)	i	.	53.0%*	i
COc1cccc(CC(=O)Nc2cc(C(F)(F)F)ccc2N2CCCC2)c1	i	5.37*	i	i	CHO-K1 Tl ctr=-14.7;KCNQ1 sel pot=-21.9;KCNQ2 pot conf=-0.8;Kir21 spec=-32.5;KCNQ2 W236L pot=i
Cc1ccc(CSCCNS(=O)(=O)c2ccc([N+](=O)[O-])cc2)cc1	i	.	.	.
COCCCN1C(=O)N(c2ccccc2)C(=O)C1CC(=O)Nc1ccc(F)cc1 (stereo unspecified)	i	0.99	.	.
O=C(C1=C[C@H](C2CCCCC2)C[C@H](OCc2ccc(CO)cc2)O1)N1CCOCC1	i	.	.	.
COc1cc(OC)nc(/N=C/NO)n1	i	0.79	.	.
CC(=O)c1cccc(CN(C)CC2CCCN(CCc3ccccc3C)C2)c1 (stereo unspecified)	i	0.27	51.0%*	i
Cc1c(C(=O)O)cccc1-c1ccc(C=O)o1	i	.	.	.
CCCCc1ccc(NC(=O)C2CCCC2)cc1	i	7.01*	i	i	CHO-K1 Tl ctr=109.0*;KCNQ1 sel pot=-8.9;KCNQ2 pot conf=-2.0;Kir21 spec=-38.2;KCNQ2 W236L pot=i
COc1cc(OC)c(NC(=O)CCCNC(=O)Cn2cnc3sc(C)c(C)c3c2=O)cc1Cl	i	0.13	.	.
O=C(OCCN1CCN(C2=NS(=O)(=O)c3ccccc32)CC1)c1ccccc1F	i	0.46	.	.
CCOC(=O)COc1ccc2ccccc2c1/C=C/[N+](=O)[O-]	i	.	.	.
SMILES	KCNQ2 inh	KCNQ2 pot	Kir21 confirm	HEK293 ctr	others
Cc1ccc(C)n1-n1c(C)nc2sc3c(c2c1=O)CCCCC3	i	.	.	.
NS(=O)(=O)c1ccc(CCNCc2cc(Br)ccc2OCc2ccccc2F)cc1	i	.	64.5%*	i
O=C(Nc1cccc(C(F)(F)F)c1)c1cccnc1N1CCN(CCO)CC1	i	.	.	.
NC(=O)SCC(=O)Nc1ccc(Cl)cc1	i	6*	i	i	CHO-K1 Tl ctr=-10.3;KCNQ1 sel pot=19.8*;KCNQ2 pot conf=19.5*;Kir21 spec=-39.9;KCNQ2 W236L pot=i
COc1ccc(N2CCN(C(C)C(=O)N3CCCC3)CC2)cc1 (stereo unspecified)	i	0.7	.	.
Cn1cnnc1SCCC(=O)Nc1ccc(Cl)cc1	i	0.87	.	.
COc1ccccc1-c1nc(=S)c(C(C)=O)c(C)[nH]1	i	0.12	.	.
Cc1ccc(C(=O)O)cc1NC(=S)NC(=O)c1ccc(COc2ccccc2)cc1	i	.	.	.
c1ccc(Cn2nnnc2CN2CCN(c3ncccn3)CC2)cc1	i	0.01	.	.
Cc1ccc(CC(=O)NC(C)CCc2ccccc2)cc1 (stereo unspecified)	i	.	.	.
CCN(CC(=O)Nc1c(F)cccc1F)C(=O)CCc1nc2sc3c(c2c(=O)[nH]1)CCCC3	i	0.15	.	.
COc1ccc(C2(C)NC(=O)N(CC(=O)NCc3ccccc3F)C2=O)cc1 (stereo unspecified)	i	2.07	.	.
COc1cc(NC(=S)NCCc2c[nH]c3ccccc23)c(OC)cc1Cl	i	.	.	.
CCOC(=O)CNC(=O)C1c2ccccc2Oc2ccccc21	i	.	.	.
Cc1cc2ccccc2nc1SCC(=O)NC1CCCC1	i	4.84	.	.
COc1ccc(CC(C)CC(=O)Nc2ccc(OC)cc2)cc1 (stereo unspecified)	i	.	.	.
Cc1ccc(S(=O)(=O)NC(CC(C)C)C(=O)NCC(C)(C)N2CCOCC2)cc1 (stereo unspecified)	i	0.62	.	.
COc1cccc(-c2nc(-c3ccccc3)c(-c3ccccc3)[nH]2)c1OCC(=O)O	i	.	.	.
Cc1nn(CC(=O)NCCCN2CCCC2)c(=O)c2nn(-c3ccccc3)c(C)c12	i	0.48	.	.
CC(C)CNC(=O)[C@@H]1CSC2c3ccccc3C(=O)N21 (stereo partly specified)	i	.	.	.
COc1ccc(NC2CCCN(C(=O)CN3C(=O)c4ccccc4C3=O)C2)cc1OC (stereo unspecified)	i	.	.	.
CCOC(=O)c1c(NC(=O)Cc2cccs2)sc2c1CCCC2	i	.	.	.
COc1cc(C(=O)OCC(=O)NC2CCCC2)cc(NC(=O)c2ccco2)c1OC	i	11.2*	i	i	CHO-K1 Tl ctr=-8.9;KCNQ1 sel pot=-8.8;KCNQ2 pot conf=-15.0;Kir21 spec=-18.4
Cc1cccc(NC(=O)CSc2nc(N)c(NC(=O)c3cccs3)c(=O)[nH]2)c1C	i	2.09	.	.
CCOc1ccc(S(=O)(=O)N2CCC(C(=O)NCCc3ccccc3)CC2)cc1	i	.	.	.

Source: PubChem BioAssay (Johns Hopkins Ion Channel Center)
